High-throughput results from PubChem.
MCL1 BIM primary – inhibitors of MCL1 binding to BIM-BH3, primary screen, biochemical, fluorescence polarization | actives 0.68% (n = 320,000) | Induced myeloid leukemia cell differentiation protein Mcl-1 (Homo sapiens), Q07820 | GST-MCL1 / FITC-Bim-BH3 fluorescence polarization | AID 2057, 2009 | inhibition, % at 10.9 µM;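 active = inhibition above the mean inhibition of all tested compounds plus 3 SD, set per campaign, cut at about 40% in these data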;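 note: higher means more loss of mP so more displacement of Bim peptide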
Target sequence (Q07820 whole entry, looked up): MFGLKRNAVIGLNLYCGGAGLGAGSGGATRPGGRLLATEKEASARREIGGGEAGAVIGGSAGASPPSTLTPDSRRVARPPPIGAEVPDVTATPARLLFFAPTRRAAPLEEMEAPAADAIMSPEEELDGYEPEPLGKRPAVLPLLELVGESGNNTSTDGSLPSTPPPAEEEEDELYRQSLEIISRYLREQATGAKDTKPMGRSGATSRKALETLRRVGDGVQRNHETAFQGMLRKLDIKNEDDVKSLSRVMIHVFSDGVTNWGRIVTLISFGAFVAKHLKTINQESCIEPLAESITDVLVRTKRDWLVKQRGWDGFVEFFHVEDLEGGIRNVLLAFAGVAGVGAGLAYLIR
14-3-3 Bad PPI – inhibitors of 14-3-3 zeta/Bad binding, primary screen, biochemical, TR-FRET, bovine 14-3-3 zeta; TR-FRET 14-3-3zeta/Dy647-pBad peptide displacement, 1 h; 14-3-3 protein zeta/delta (Bos taurus), P63103; inhibition, % at 21.7 µM; actives 0.71% (n = 220,000);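 active = inhibition above about 70%, limit read from the data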
Target sequence (P63103 whole entry, looked up): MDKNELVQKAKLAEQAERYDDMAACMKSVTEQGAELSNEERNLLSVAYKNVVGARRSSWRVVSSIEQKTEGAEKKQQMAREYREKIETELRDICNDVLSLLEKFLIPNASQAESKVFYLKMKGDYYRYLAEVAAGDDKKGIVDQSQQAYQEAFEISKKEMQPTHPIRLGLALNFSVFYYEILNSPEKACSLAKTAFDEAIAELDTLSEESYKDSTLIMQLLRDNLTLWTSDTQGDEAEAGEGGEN
Mcl1 Noxa PPI – Mcl-1/Noxa binding inhibitors, primary screen, biochemical, TR-FRET, 1536-well. TR-FRET Mcl-1/Noxa peptide binding, 2 h. inhibition, % at 21.7 µM. actives 1.5% (n = 220,000);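 active = compounds that cut the protein-peptide binding signal by more than 50% relative to plate controls in a single-dose test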;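 note: His-tagged Mcl-1 with rhodamine Noxa BH3 peptide and terbium anti-His antibody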
Mcl1 Bid PPI – Mcl-1/Bid binding inhibitors, primary screen, biochemical, TR-FRET, 1536-well. TR-FRET Mcl-1/Bid-Dy647 peptide binding. inhibition, % at 21.7 µM. actives 0.97% (n = 220,000). AID 1021, 2008;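 active = compounds that cut the binding signal by more than half at the single screening dose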;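 note: His-tagged Mcl-1 with europium anti-His antibody binding Bid BH3 peptide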
Mcl-1 Bim block – inhibitors of Bim peptide binding to Mcl-1, primary screen, biochemical, bead-based flow cytometry, multiplex. Induced myeloid leukemia cell differentiation protein Mcl-1 (Homo sapiens), Q07820. Bim peptide-Mcl-1 binding. inhibition, % at 10 µM. actives 0.1% (n = 190,000); in the data active = inhibition above about 40%
Bcl-xL conf – Bcl-xL inhibitors blocking Bim BH3 binding, confirmation, counter-screen for MCL1 inhibitor project, biochemical, fluorescence polarization | GST-Bcl-xL / FITC-Bim BH3 peptide FP binding | shares compounds with MCL1 BIM primary | inhibition, % at 10.9 µM | actives 54% (n = 1,700);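 active = inhibition above a cutoff equal to the mean inhibition of all tested compounds plus 3 SD, cut at about 30% in these data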
MCL1 inh confirm – inhibitors of MCL1 binding to BIM-BH3, confirmation, biochemical, fluorescence polarization, triplicate. actives 61% (n = 1,700). inhibition, % at 10.9 µM. shares compounds with MCL1 BIM primary. GST-MCL1 / FITC-Bim-BH3 fluorescence polarization. AID 2168, 2009;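 active = inhibition above the average of all tested compounds plus 3 SD, cut at about 40% in these data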
Hits are given with their value; [ ] = another dose, or the depositor's remark. Only some compounds are listed: those with a hit (about 2.5% of all), similar ones and a draw of the others.

How did O=C(O)c1ccc(CSc2nnnn2-c2ccc(F)cc2)cc1 do in these assays?
MCL1 BIM primary: inactive

Results for COc1ccc(CC(=O)Nc2cccc(C(=O)Nc3cccc(C)c3)c2)cc1 ?
MCL1 BIM primary: 118; 14-3-3 Bad PPI: inactive; Mcl1 Noxa PPI: inactive; Mcl1 Bid PPI: inactive; Mcl-1 Bim block: inactive; Bcl-xL conf: inactive; MCL1 inh confirm: inactive

Results for CC(C)C(=O)Nc1ccc(NC(=O)c2ccc([N+](=O)[O-])cc2Cl)cc1 ?
MCL1 BIM primary: inactive; 14-3-3 Bad PPI: inactive; Mcl1 Noxa PPI: inactive; Mcl1 Bid PPI: inactive; Mcl-1 Bim block: inactive

Results for O=C(CCCN1C(=O)/C(=C/c2ccco2)SC1=S)Nc1cccc(C(=O)O)c1 ?
MCL1 BIM primary: 60.1; 14-3-3 Bad PPI: inactive; Mcl1 Noxa PPI: inactive; Mcl1 Bid PPI: inactive; Bcl-xL conf: inactive; MCL1 inh confirm: inactive

Results for CC1(OC(=O)c2ccco2)C(=O)C=C2C=C(C3CC3)OC=C2C1=O (configuration not stated) ?
MCL1 BIM primary: 79; Bcl-xL conf: 40; MCL1 inh confirm: 59

Results for CN1CCc2nc3sc(C(=O)C45CC6CC(CC(C6)C4)C5)c(N)c3cc2C1 ?
MCL1 BIM primary: inactive; 14-3-3 Bad PPI: 80.5[fluorescence artefact?]; Mcl1 Noxa PPI: 57.8; Mcl1 Bid PPI: 85.3; Mcl-1 Bim block: inactive

What do the screens show for `CCCCC(=O)Nc1nn(CCC)c2nc3ccccc3cc12`?
MCL1 BIM primary: inactive; 14-3-3 Bad PPI: inactive; Mcl1 Noxa PPI: inactive; Mcl1 Bid PPI: inactive; Mcl-1 Bim block: inactive

Results for O=C(O)c1ccccc1C(=O)N1CCN(C(=O)c2ccccc2Cl)CC1 ?
MCL1 BIM primary: inactive; 14-3-3 Bad PPI: inactive; Mcl1 Noxa PPI: inactive; Mcl1 Bid PPI: inactive; Mcl-1 Bim block: inactive

How did Cc1cc(C)n(CC(=O)NCc2cc(-c3nn(C)c(=O)c4ccccc34)ccc2C)n1 do in these assays?
MCL1 BIM primary: inactive; 14-3-3 Bad PPI: inactive; Mcl1 Noxa PPI: inactive; Mcl1 Bid PPI: inactive; Mcl-1 Bim block: inactive

How did CC(C)CC(=O)NC(=S)Nc1nc(-c2cccc3ccccc23)cs1 do in these assays?
MCL1 BIM primary: inactive; 14-3-3 Bad PPI: inactive; Mcl1 Bid PPI: inactive; Mcl-1 Bim block: inactive

How did CCCCCCCCS(=O)CCC(=O)O (configuration not stated) do in these assays?
MCL1 BIM primary: inactive; 14-3-3 Bad PPI: inactive; Mcl1 Noxa PPI: inactive; Mcl1 Bid PPI: inactive; Mcl-1 Bim block: inactive

How did CCC(CC)C(=O)Nc1cccc(C(=O)Nc2ccc(S(N)(=O)=O)cc2)c1 do in these assays?
MCL1 BIM primary: inactive; 14-3-3 Bad PPI: inactive; Mcl1 Noxa PPI: inactive; Mcl1 Bid PPI: inactive; Mcl-1 Bim block: inactive

What do the screens show for `Cc1ccc(CSc2nnc(SCC(=O)N/N=C/C=C/c3ccco3)s2)cc1`?
MCL1 BIM primary: inactive; 14-3-3 Bad PPI: inactive; Mcl1 Noxa PPI: inactive; Mcl1 Bid PPI: inactive; Mcl-1 Bim block: inactive

What do the screens show for `Cc1ccc(NC(=O)/C(C#N)=C(\N)C(Cl)(Cl)Cl)nc1`?
MCL1 BIM primary: 70.3; 14-3-3 Bad PPI: inactive; Mcl1 Noxa PPI: inactive; Mcl1 Bid PPI: inactive; Mcl-1 Bim block: inactive; Bcl-xL conf: 170.9; MCL1 inh confirm: 185.5

How did O=C(CCCN1C(=O)/C(=C\c2ccco2)SC1=S)Nc1ccc(O)cc1C(=O)O do in these assays?
MCL1 BIM primary: 71.1; Bcl-xL conf: 51.4; MCL1 inh confirm: 77.5

Results for O=C1c2ccccc2-c2onc3c(N4CCN(CCO)CC4)cc(N4CCN(C(=O)c5ccco5)CC4)c1c23 ?
MCL1 BIM primary: 83.0; Bcl-xL conf: 53.1; MCL1 inh confirm: 58.3

How did CN(C)c1ccc2nc3c(=O)[nH]c(=O)nc-3n(CC(O)C(O)C(O)CO)c2c1 (configuration not stated) do in these assays?
MCL1 BIM primary: active; Bcl-xL conf: 150.0; MCL1 inh confirm: 173.6

What do the screens show for `Cc1ccccc1NC(=O)CSc1nnc(-c2ccco2)c(-c2ccco2)n1`?
MCL1 BIM primary: 52; 14-3-3 Bad PPI: inactive; Mcl1 Noxa PPI: 87; Mcl1 Bid PPI: inactive; Mcl-1 Bim block: inactive; Bcl-xL conf: 35; MCL1 inh confirm: 86

Results for COc1cc(O)c(C(C)=O)c(CC(=O)O)c1 ?
MCL1 BIM primary: 41; 14-3-3 Bad PPI: inactive; Mcl1 Noxa PPI: inactive; Mcl1 Bid PPI: inactive; Bcl-xL conf: inactive; MCL1 inh confirm: inactive

Results for O=C(Cn1cc([N+](=O)[O-])cn1)Nc1nccs1 ?
MCL1 BIM primary: inactive; 14-3-3 Bad PPI: inactive; Mcl1 Noxa PPI: inactive; Mcl1 Bid PPI: inactive; Mcl-1 Bim block: inactive

What do the screens show for `CNC(=O)C1CC(=O)N(c2ccc(OCC(=O)N3CCCC3)cc2)C1` (configuration not stated)?
MCL1 BIM primary: inactive

How did Cc1ccsc1CN1CC(=O)N(c2c(C)cccc2C)C1=S do in these assays?
MCL1 BIM primary: inactive; 14-3-3 Bad PPI: inactive; Mcl1 Noxa PPI: inactive; Mcl1 Bid PPI: inactive; Mcl-1 Bim block: inactive

What do the screens show for `Cc1ccc(C(=O)O/N=C2\CCSc3ccc(C)cc32)cc1`?
MCL1 BIM primary: inactive; 14-3-3 Bad PPI: inactive; Mcl1 Noxa PPI: inactive; Mcl1 Bid PPI: inactive; Mcl-1 Bim block: inactive

Results for Cc1cccc(NC(=O)CNC(=O)CCc2nc3sc4c(c3c(=O)[nH]2)CCCC4)c1C ?
MCL1 BIM primary: 43.0; Bcl-xL conf: 34.3; MCL1 inh confirm: 67.3

What do the screens show for `Cc1ccc(S(=O)(=O)N(C)C)cc1NC(=O)CN1CCN(Cc2ccccc2)CC1`?
MCL1 BIM primary: inactive; 14-3-3 Bad PPI: inactive; Mcl1 Noxa PPI: inactive; Mcl1 Bid PPI: inactive; Mcl-1 Bim block: inactive

How did COc1cc(OC)cc(C(=O)NCC2CCCN(C(=O)c3csc(C)n3)C2)c1 (configuration not stated) do in these assays?
MCL1 BIM primary: inactive

How did CN(CCC#N)C(=O)c1cc2c(s1)-c1ccccc1SC2 do in these assays?
MCL1 BIM primary: inactive

Results for CC1=C(C#N)C(=O)OC(C)(C)C1 ?
MCL1 BIM primary: 100; 14-3-3 Bad PPI: inactive; Mcl1 Noxa PPI: inactive; Mcl1 Bid PPI: inactive; Mcl-1 Bim block: inactive; Bcl-xL conf: 35; MCL1 inh confirm: 50

How did CCC1CCc2c([nH]c3ccccc3c2=O)O1 (configuration not stated) do in these assays?
MCL1 BIM primary: inactive; 14-3-3 Bad PPI: inactive; Mcl1 Noxa PPI: inactive; Mcl1 Bid PPI: inactive; Mcl-1 Bim block: inactive

Results for COc1cc(NC(=O)CSc2nc(C)cc(C)n2)cc(OC)c1OC ?
MCL1 BIM primary: inactive; 14-3-3 Bad PPI: inactive; Mcl1 Noxa PPI: inactive; Mcl1 Bid PPI: inactive; Mcl-1 Bim block: inactive

Results for Cc1ccc(-n2nc3c(=S)[nH]nc(C)c3c2C)cc1 ?
MCL1 BIM primary: inactive; 14-3-3 Bad PPI: inactive; Mcl1 Noxa PPI: inactive; Mcl1 Bid PPI: inactive; Mcl-1 Bim block: inactive

How did O=C(Cn1c(O)c(/C=C2\C=Nc3ccccc32)sc1=O)N1CCOCC1 do in these assays?
MCL1 BIM primary: inactive; 14-3-3 Bad PPI: inactive; Mcl1 Noxa PPI: inactive; Mcl1 Bid PPI: inactive; Mcl-1 Bim block: inactive
